Measurements from PubChem BioAssay (NCATS).
Records with an inconclusive call do not appear. A call without a number means that no potency is given here. Calls of active or inactive are those of the source. The call rests on the fitted dose curve; in most records, active means well fitted curve in the direction sought with a large enough effect; inconclusive means small, poorly fitted or top-dose-only effect, or another doubt; inactive means no such curve, though single readings can be large; an effect the other way counts as inactive or inconclusive.

Key:
[1] = molecular target: Aldehyde dehydrogenase, mitochondrial (Homo sapiens) (UniProt P05091); test: qHTS for Inhibitors of the Aldehyde Dehydrogenase Family (ALDH2) Primary screen (AID 2061308); further: nearly all actives have a fitted effect of over 55% in size; further: potency means the concentration at half of the fitted maximal effect
[2] = molecular target: Retinaldehyde dehydrogenase 3 (Homo sapiens) (UniProt P47895); test: qHTS for Inhibitors of the Aldehyde Dehydrogenase Family (ALDH1A3) Primary screen (AID 2061315)

Row | SMILES | Potency [1] | Potency [2]
1 | CCCn1c(-c2ccc(F)cc2)nc2c(NCCN(C(C)C)C(C)C)nc(C)nc21 | inactive | inactive
2 | Fc1ccccc1N1CCN(c2nc(-c3cccs3)nc3ccccc23)CC1 | inactive | inactive
3 | COc1ccc(C2Nc3ccccc3C(=O)N2Cc2ccccc2)cc1Oc1ccc(NC(C)=O)cc1 (stereo unspecified) | inactive | inactive
4 | Nc1ccc(-c2cccc3c(=O)cc(N4CCOCC4)oc23)cc1 | inactive | inactive
5 | CCc1cccc(CC)c1NC(=O)c1nn(C)c2c1CCc1cnc(Nc3ccc(C(=O)NC4CCN(C)CC4)cc3OC(F)(F)F)nc1-2 | inactive | inactive
6 | CCCn1c(C)nc2c(N3CCC(N(C)C)C3)nc(C)nc21 (stereo unspecified) | inactive | inactive
7 | O=S(=O)(c1ccc2c(c1)OCCO2)N1CCN(S(=O)(=O)c2ccccc2OC(F)(F)F)CC1 | inactive | inactive
8 | O=S(=O)(Nc1nccs1)c1ccc(NCc2ccccc2)cc1 | inactive | inactive
9 | C=C1[C@@H](C)[C@H]2[C@H](Cc3c[nH]c4ccccc34)NC(=O)[C@]23C(=O)/C=C/C(=O)[C@H](O)/C(C)=C\[C@@H](C)C/C=C/[C@H]3[C@@H]1O | 11.2 µM (active) | inactive
10 | C[C@@H]1O[C@@H](O[C@@H]2[C@@H](O)[C@H](O[C@H]3CC[C@@]4(C)C(CC[C@]5(C)C4CC=C4[C@@H]6CC(C)(C)CC[C@]6(C(=O)O[C@@H]6O[C@H](CO)[C@@H](O)[C@H](O)[C@H]6O)CC[C@]45C)C3(C)C)O[C@H](C(=O)O)[C@H]2O)[C@H](O)[C@H](O)[C@H]1O (stereo partly specified) | inactive | inactive
11 | Cc1cc(N[S+](=O)([O-])c2ccc(NC(=O)Cc3ccc(F)c(C(F)(F)F)c3)cc2)no1 | inactive | inactive
12 | COc1cc(C(=O)OC[C@@]2(O)CO[C@@H](O[C@H]3[C@H](Oc4ccc(O)cc4)O[C@H](CO)[C@@H](O)[C@@H]3O)[C@@H]2O)cc(OC)c1O | inactive | inactive
13 | Cc1ccc(OCCn2c(CCNC(=O)c3cccc(NC(=O)OC(C)(C)C)c3)nc3ccccc32)cc1 | inactive | inactive
14 | O=S1(=O)N=C(Sc2cc(C(F)(F)F)cc(C(F)(F)F)c2)c2ccccc21 | inactive | inactive
15 | COc1ccc(C2Nc3ccccc3C(=O)N2CCCN(C)C)cc1COc1c(C)cc(NC(C)=O)cc1C (stereo unspecified) | inactive | inactive
16 | Cc1ccc(NC(=O)c2cnn3c(C)cc(C)nc23)cc1 | inactive | inactive
17 | Cc1ccc(S(=O)(=O)Nc2ccccc2C(=O)Nc2nc(-c3ccccc3)co2)cc1 | inactive | inactive
18 | CC(=O)c1ccccc1-c1ncc(C)c(NCC2CCN(c3cccnc3)CC2)n1 | inactive | inactive
19 | Cc1ccc(OCCn2c3c(c4ccccc42)CCN(C(=O)C2CCCCC2)C3)cc1 | inactive | inactive
20 | Cc1ccc(-c2cc(C(=O)Nc3ccccc3Cl)c3ccccc3n2)cc1C | inactive | inactive
21 | CCOc1ccc(CCNC(=O)C2CCCCC2)cc1OCC | inactive | inactive
22 | O=C(Nc1cc(F)cc(F)c1)Nc1nnc(-c2ccncc2)s1 | inactive | inactive
23 | Cc1nc(NCc2ccccc2)c2nc(-c3ccccc3)n(CCN(C)C)c2n1 | inactive | inactive
24 | COc1ccc(OC)c(-c2nnc3n2N=C(c2ccc(OC)c(OC4CCCC4)c2)CS3)c1 | inactive | inactive
25 | CN1CCN(C(=O)[C@H](Cc2ccc(O[S+](=O)([O-])c3cccc4cnccc34)cc2)N[S+](=O)([O-])c2cccc3cnccc23)CC1 | inactive | inactive
26 | O=C(CCc1ccccc1)Nc1cccc([S+](=O)([O-])Nc2ccccc2F)c1 | inactive | inactive

Row | SMILES | Potency [1] | Potency [2]
27 | Cc1cccc(-c2[nH]c(Cc3cccc(C(N)=O)c3)nc2-c2ccc3nccnc3c2)n1 | inactive | inactive
28 | C=C1C(=O)OC2CC(C)=C(C(C)CCCOC(C)=O)C(OC(=O)CC(C)CC)C12 (stereo unspecified) | inactive | inactive
29 | Cc1ccc(S(=O)(=O)Nc2cnccc2C(=O)Nc2nc(-c3ccccc3)cs2)cc1 | inactive | inactive
30 | Cc1c(C(=O)NCC2CCCO2)[nH]c2c1C(=O)CC(c1ccco1)C2 (stereo unspecified) | inactive | inactive
31 | Cc1ccc(S(=O)(=O)Nc2ccc(C(=O)Nc3ncc(-c4ccccc4)s3)cc2)cc1 | inactive | inactive
32 | O=C(O)c1ccc(-c2nn3c(=O)cc(N4CCNCC4)nc3s2)cc1 | inactive | inactive
33 | CN[C@@H]1[C@H](O[C@H]2[C@H](O[C@@H]3[C@@H](O)[C@H](O)[C@@H](N=C(N)N)[C@H](O)[C@H]3N=C(N)N)O[C@@H](C)[C@]2(O)CO)O[C@@H](CO)[C@H](O)[C@H]1O | inactive | inactive
34 | Fc1ccc(Nc2nc(-c3ccnc(C(F)(F)F)c3)nc3ccccc23)cc1F | inactive | inactive
35 | O=C1Nc2ccccc2/C1=C/c1ccc[nH]1 | inactive | inactive
36 | O=C(OCC#CCSc1nnc(-c2ccc3ccccc3c2)o1)c1ccccc1 | inactive | inactive
37 | O=[S+]([O-])(Nc1nccs1)c1ccc(NCc2cccc(Cl)c2)cc1 | inactive | inactive
38 | O=C(CN1C(=O)N/C(=C\c2cn(-c3cccc(C(=O)O)c3)cn2)C1=O)Nc1ccc(Cl)cc1 | inactive | inactive
39 | CC1=C(C(=O)n2ccc3ccccc32)C(c2ccccc2Br)N=C(Nc2nc3ccccc3o2)N1 (stereo unspecified) | inactive | inactive
40 | Cc1ccc(NS(=O)(=O)c2cc3c(cc2NCCO)NC(=O)CC3)cc1C | inactive | inactive
41 | Cc1ccc(S(=O)(=O)Nc2ccccc2C(=O)Nc2ccc(-c3ccccc3)nc2)cc1 | inactive | inactive
42 | O=S(=O)(Nc1ccc2ccccc2c1)c1ccc(NCc2cccc(Cl)c2O)cc1 | inactive | inactive
43 | Cc1cc2c(s1)c1cnn(Cc3c(Cl)cccc3Br)c(=O)c1n2C | inactive | inactive
44 | COc1ccc(OC)c(NC(=O)C(OC(=O)CNC(=O)c2ccccc2)c2ccccc2)c1 (stereo unspecified) | inactive | inactive
45 | Cc1cc(C)n2ncc(C(=O)NC3CCC(C(C)(C)C)CC3)c2n1 (stereo unspecified) | inactive | inactive
46 | S=P(c1ccccc1)(c1ccccc1)c1nc(CCCc2ccccc2)n2ccccc12 | inactive | inactive
47 | Cc1cc2c(s1)c1cnn(Cc3ccccc3F)c(=O)c1n2C(C)C | inactive | inactive
48 | O=C(NCCCc1ccccc1)C1CCN(c2nc(-c3ccc(Br)cc3)cs2)CC1 | inactive | inactive
49 | COc1ccccc1/C=C/C(=O)NCCc1nc2ccccc2n1CCOc1ccc(C)cc1 | inactive | inactive
50 | Cc1ccc(-c2cc(C(=O)Nc3ccc(-n4cncn4)cc3)c3ccccc3n2)cc1C | inactive | inactive
51 | CC[C@]1(O)C[C@H]2CN(CCC3C(=Nc4ccccc43)[C@@](C(=O)OC)(c3cc4c(cc3OC)N(C)[C@H]3[C@@](O)(C(N)=O)[C@H](O)[C@]5(CC)C=CCN6CC[C@]43[C@@H]65)C2)C1 (stereo partly specified) | inactive | inactive
52 | Cc1ccccc1-c1nnc(NC(=O)Nc2ccc3ccccc3c2)s1 | inactive | inactive

Row | SMILES | Potency [1] | Potency [2]
53 | Cc1ccc(N2CCC(CNc3nc(-c4ccccc4C(C)C)ncc3C)CC2)cn1 | inactive | inactive
54 | O=C1CCCC2=C1C(c1cnccc1C(F)(F)F)N=C(Nc1nc3ccccc3o1)N2 (stereo unspecified) | inactive | inactive
55 | COc1ccc(CN(Cc2ccccc2)C(=O)c2ccccc2)cc1COc1ccc(NC(C)=O)cc1 | inactive | inactive
56 | CCOC(=O)c1c(/C=N/Nc2ccccc2)c2sc(C)cc2n1C | inactive | inactive
57 | Cc1ccc(OC2=NS(=O)(=O)c3ccccc32)cc1 | inactive | inactive
58 | CCCCNc1nc(C)nc2c1nc(-c1ccccc1)n2CCCCN(CC)CC | inactive | inactive
59 | Cn1nnnc1Sc1ncnc2scc(-c3ccc[nH]3)c12 | inactive | inactive
60 | O=C(CCc1ccccc1)Nc1ncnc2c1C(c1ccccc1)c1c(ccc3ccccc13)O2 (stereo unspecified) | inactive | inactive
61 | Cc1cc(C)n2ncc(C(=O)NC3CCCCC3)c2n1 | inactive | inactive
62 | Cc1nc(N2CCOCC2)c2nc(-c3ccccc3)n(CC3CCN(C)CC3)c2n1 | inactive | inactive
63 | O=C(Nc1ccc(Cl)c(C(F)(F)F)c1)Nc1nnc(-c2ccncc2)s1 | inactive | inactive
64 | O=C(Nc1ccc(S(=O)(=O)Nc2nccs2)cc1)c1ccc2ccccc2c1 | inactive | inactive
65 | O=Cc1nc(Nc2cc(F)cc(F)c2)nc(NC2CCCC2)n1 | inactive | inactive
66 | Cc1cccc(-n2cnc3cc(C(=O)N4CCC(N5CCOCC5)CC4)ccc32)c1 | inactive | inactive
67 | COc1cccc(C2c3c(ncn(-c4ccc5c(c4)OCO5)c3=N)Oc3ccc4ccccc4c32)c1 (stereo unspecified) | inactive | inactive
68 | Cc1cccc(C(=O)N2CCc3cc(-c4nc(NC(=O)Cc5ccc6c(c5)OCO6)sc4C)ccc32)c1 | inactive | inactive
69 | O=C(OCC#CCSc1nnc(-c2ccccc2)o1)c1ccc(F)cc1 | inactive | inactive
70 | Cc1ccc(S(=O)(=O)Nc2ccc(OC(F)(F)F)cc2C(=O)Nc2nc(-c3ccccc3)cs2)cc1 | inactive | inactive
71 | COc1ccc(-c2nc3ccccc3c(=O)n2Cc2ccco2)cc1COc1c(C)cccc1C | inactive | inactive
72 | N#CC1=C(NC=NCc2ccccc2)Oc2ccc3ccccc3c2C1c1ccccc1 (stereo unspecified) | inactive | inactive
73 | Cc1cc(C)nc(NC(=S)N2CCN(c3ncnc4ccccc34)CC2)c1 | inactive | inactive
74 | Cc1ccc(S(=O)(=O)Nc2cccc(C(=O)Nc3nc(-c4ccccc4)cs3)c2)cc1 | inactive | inactive
75 | CC1CCC2(C1)N=C(Nc1nc3ccccc3o1)NC1=C2C(=O)CCC1 (stereo unspecified) | inactive | inactive
76 | Cc1ccc(S(=O)(=O)NCCC(=O)Nc2nc(-c3ccccc3)cs2)cc1 | inactive | inactive
77 | COc1ccc(C2=Nn3c(nnc3-c3ccccc3O)SC2)cc1OC | inactive | inactive
78 | O=S(=O)(NCCNS(=O)(=O)c1c(F)cccc1F)c1ccc2c(c1)OCCO2 | inactive | inactive
